High-throughput results from PubChem.
EWS-Fli block – blocks EWS/Fli oncoprotein-driven transcription. A673 NR0B1-luciferase reporter, viability-normalised. inhibition, % at 12.6 µM. hit rate 0.67% among 350,000. AID 651661;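 active = mean inhibition of at least 50% after viability correction, with every replicate also passing that limit; inconclusive = mean reaches 50% but only one of two replicates passes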;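 also: firefly luciferase signal divided by Alamar Blue viability fluorescence both relative to DMSO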
CFTR F508del cor – CFTR F508del correction in bronchial cells. AID 720511. hit rate 0.36% among 350,000. activity (quench increase), % at 7.58 µM. CFBE cells, YFP halide quenching; stimulated with forskolin plus potentiator P3; % fluorescence drop versus neutral controls;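 active = mean added fluorescence quench of at least 8% versus neutral control, with both replicates also reaching 8%; inconclusive = only one of the mean or replicate conditions met; inactive = mean below 8% and not both replicates reaching 8%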;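 also: cells transiently co-express mutant CFTR-F508del with the halide-sensitive YFP; corrector assay measuring rescue of mutant channel to the surface after 24 h compound exposure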
PAX8 reporter – lowers PAX8-driven luciferase in RMG-I cells | RMG-I TPO-luciferase reporter, SteadyGlo, 24 h | inhibition, % at 12.6 µM | hit rate 1.2% among 360,000;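 active = mean replicate inhibition at least 60% with every replicate also reaching 60%; inconclusive = only one of the two criteria is met; inactive = mean below 60% and not all replicates reaching 60%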;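 also: luciferase light reporting Pax8 driven TPO promoter activity; plate controls were median of neutral control wells for no effect and mitoxantrone controls for full effect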
LGR2 inh – blocks bursicon-induced cAMP signaling via Drosophila LGR2; inhibition, % at 9.99 µM; hit rate 0.35% among 380,000; HEK293 LGR2, CRE-luciferase, bursicon-stimulated, 4 h;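 active = drop in luminescence signal, shown as inhibition above about 50% in the replicate tests, limit read from the data, passing the limit was not always enough; inconclusive = probably only some replicates passing the limit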;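 also: agonist challenge used bursicon conditioned medium at about half maximal strength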
Active calls of the source: *. A selection: hits, their analogues and other compounds. The true share with any hit is near 1.8%.

Results for C[C@H](CO)N1C[C@H](C)[C@H](CN(C)S(=O)(=O)c2ccc(C(F)(F)F)cc2)OCc2ccccc2-c2c(n(C)c3ccccc23)C1=O ?
EWS-Fli block: -8.0; CFTR F508del cor: -0.6; PAX8 reporter: 53.7; LGR2 inh: 53.4*

How did O=C(Nc1nc(-c2ccccn2)cs1)c1cccc(S(=O)(=O)N2CCOCC2)c1 do in these assays?
EWS-Fli block: 14.2; CFTR F508del cor: 3.5; PAX8 reporter: 81.1*; LGR2 inh: 21.7

Results for N#Cc1ccccc1OCC(=O)OCC(=O)NC1CCCCCC1 ?
EWS-Fli block: -3.0; CFTR F508del cor: 2.1; PAX8 reporter: 2.1; LGR2 inh: -3.4

Results for CN(Cc1nccs1)C(=O)C1CCC(=O)N(CCc2cccc(F)c2)C1 (configuration not stated) ?
CFTR F508del cor: 0.3; PAX8 reporter: 10.2; LGR2 inh: -6.0

How did O=C(Nc1cccc(F)c1)N1CCCCN2[C@H](CO)[C@@H](c3ccc(-c4ccccc4F)cc3)[C@H]2C1 do in these assays?
EWS-Fli block: 32.2; CFTR F508del cor: 0.4; PAX8 reporter: 93.6*; LGR2 inh: -1.3

Results for CCOc1ccc(C(=O)Nc2ccc(Cc3ccncc3)cc2)cc1Br ?
EWS-Fli block: -0.9; CFTR F508del cor: 1.2; PAX8 reporter: 94.9*; LGR2 inh: -4.6

How did NC(=O)C1CCN(C(=O)c2ccc(Cl)c(S(=O)(=O)NCc3ccco3)c2)CC1 do in these assays?
EWS-Fli block: -3.2; CFTR F508del cor: 1.7; PAX8 reporter: -0.8; LGR2 inh: -3.4

What do the screens show for `Cc1nc(-c2cccc(NC(=O)c3cccc(S(=O)(=O)N4CCCC4)c3)c2)cs1`?
EWS-Fli block: 3.0; CFTR F508del cor: 1.5; PAX8 reporter: -3.3; LGR2 inh: 10.2

What do the screens show for `CN(C)CCCN(C(=O)c1ccc(S(=O)(=O)N2CCc3ccccc3C2)cc1)c1nc2ccc(F)cc2s1`?
EWS-Fli block: 57.8*; CFTR F508del cor: -2.1; PAX8 reporter: 12.7; LGR2 inh: 12.4

How did CCC(=O)Nc1cc(C(=O)O)ccc1S(=O)(=O)c1ccc(C)cc1 do in these assays?
EWS-Fli block: -3.6; CFTR F508del cor: -1.8; PAX8 reporter: 64.4*; LGR2 inh: -4.1

What do the screens show for `Clc1ccc(-c2nc3ccc(Br)cn3c2Cc2cccc(Cl)c2)cc1`?
EWS-Fli block: -61.5; CFTR F508del cor: -0.6; PAX8 reporter: -89.7; LGR2 inh: -65.8

How did COc1ccccc1C#Cc1ccc([C@H]2[C@@H](CO)N(C(=O)C3CCCC3)[C@H]2C#N)cc1 do in these assays?
EWS-Fli block: 2.2; CFTR F508del cor: -1.9; LGR2 inh: 7.8

How did O=C(C[C@H]1CC[C@H]2[C@@H](COC[C@H](O)CN2C(=O)Nc2ccc(Cl)c(Cl)c2)O1)NCc1ccc(Cl)cc1 do in these assays?
EWS-Fli block: -9.2; CFTR F508del cor: 3.6; PAX8 reporter: 69.7*; LGR2 inh: 0.7

What do the screens show for `CC(=O)Oc1ccc(/C=C2/CCc3ccccc3C2=O)cc1`?
EWS-Fli block: 74.2*; CFTR F508del cor: -3.5; PAX8 reporter: -39.6; LGR2 inh: 55.1*

Results for COc1cccc(C#Cc2c(C=O)n(C)c3ccccc23)c1 ?
EWS-Fli block: -17.3; CFTR F508del cor: -3.0; PAX8 reporter: 85.3*; LGR2 inh: -17.1

How did O=C(NC1CCN(Cc2ccccc2)CC1)c1cc(S(=O)(=O)N2CCOCC2)ccc1Cl do in these assays?
EWS-Fli block: 5.9; CFTR F508del cor: 15.3*; PAX8 reporter: -3.4; LGR2 inh: -1.8

Results for COc1ccccc1-c1ccc2c(c1)O[C@@H](CN(C)S(=O)(=O)c1ccc(F)cc1)[C@H](C)CN([C@H](C)CO)S2(=O)=O ?
EWS-Fli block: -15.7; CFTR F508del cor: -2.9; PAX8 reporter: -30.8; LGR2 inh: -7.6

How did O=C(COc1ccc(C(=O)c2ccc(F)cc2)cc1)NCc1ccc(F)cc1 do in these assays?
EWS-Fli block: 57.1*; PAX8 reporter: 20.9; LGR2 inh: 19.6

What do the screens show for `COc1cc(NC(=O)c2ccco2)c(OC)cc1NC(=O)Nc1cccc(Cl)c1`?
EWS-Fli block: 11.5; CFTR F508del cor: -3.0; LGR2 inh: -2.4

Results for COc1cccc(/C=N/Nc2ncnc3scc(-c4ccccc4)c23)c1O ?
PAX8 reporter: 76.2*; LGR2 inh: 22.8

Results for Oc1c(C(Nc2cccc(C(F)(F)F)c2)c2ccncc2)ccc2cccnc12 (configuration not stated) ?
EWS-Fli block: 15.4; CFTR F508del cor: -3.4; PAX8 reporter: 48.4; LGR2 inh: 20.4

How did CCSc1nc(-c2ccccc2)nc(C(Cl)Cl)n1 do in these assays?
EWS-Fli block: 49.8; CFTR F508del cor: -9.3; PAX8 reporter: 96.4*; LGR2 inh: 22.6

How did Cc1cccc(-c2cc3c(N=O)c4ccccc4c-3n[nH]2)c1 do in these assays?
EWS-Fli block: -4.1; PAX8 reporter: -65.6; LGR2 inh: -10.5

What do the screens show for `C[C@@H]1CN([C@@H](C)CO)C(=O)c2cccc(NC(=O)Nc3ccc(C(F)(F)F)cc3)c2O[C@@H]1CN(C)C(=O)Nc1ccc(F)cc1`?
EWS-Fli block: -0.6; CFTR F508del cor: 3.5

Results for COc1cc2c(c(OC)c1OC)C(=O)CC2 ?
EWS-Fli block: 5.2; CFTR F508del cor: 1.2; PAX8 reporter: -4.6; LGR2 inh: 7.4

What do the screens show for `O=C(CSC(=S)N1CCCCC1)c1ccccc1`?
EWS-Fli block: 63.8*; PAX8 reporter: -40.8; LGR2 inh: 67.3*

Results for C[C@@H]1CCCCO[C@@H](CN(C)C(=O)CCCN(C)C)[C@@H](C)CN([C@H](C)CO)C(=O)c2cc(NC(=O)Nc3ccc4c(c3)OCO4)ccc2O1 ?
EWS-Fli block: 0.1; CFTR F508del cor: 1.8; PAX8 reporter: 9.7; LGR2 inh: -8.2

How did CC1CCC(C(C)C)C(OC(=O)Cn2c(-c3ccccc3)[n+](C)c3ccccc32)C1 (configuration not stated) do in these assays?
EWS-Fli block: 13.8; CFTR F508del cor: -5.8; PAX8 reporter: 81.3*; LGR2 inh: 58.9*

What do the screens show for `CC(C)NC(=O)N(C)C[C@@H]1OCCCC[C@H](C)Oc2ccc(NC(=O)Nc3ccc(C(F)(F)F)cc3)cc2C(=O)N([C@@H](C)CO)C[C@H]1C`?
EWS-Fli block: 4.8; CFTR F508del cor: 1.7; PAX8 reporter: 63.2*; LGR2 inh: 19.6

How did O=C(C[C@@H]1CC[C@@H]2[C@H](COC[C@@H](O)CN2C(=O)Nc2ccc(Cl)c(Cl)c2)O1)NCc1ccc(Cl)cc1 do in these assays?
EWS-Fli block: 0.3; CFTR F508del cor: 1.7; PAX8 reporter: 95.6*; LGR2 inh: 16.3

What do the screens show for `COc1ccc2c(C)cc(=O)oc2c1`?
EWS-Fli block: -3.0; CFTR F508del cor: 1.5; PAX8 reporter: -12.2; LGR2 inh: -7.4

What do the screens show for `CNC[C@@H]1Oc2ccc(NC(=O)NC(C)C)cc2CC(=O)N([C@H](C)CO)C[C@@H]1C`?
EWS-Fli block: -10.6; CFTR F508del cor: -0.2; PAX8 reporter: 14.0; LGR2 inh: -15.6

What do the screens show for `Cc1ccoc1C(=O)Nc1ccc2ccccc2c1`?
EWS-Fli block: 51.4*; CFTR F508del cor: -0.2; PAX8 reporter: 4.4; LGR2 inh: 60.0*

Results for O=C(N/N=C(\c1ccccc1)c1ccccn1)c1ccccc1Cl ?
CFTR F508del cor: -1.4; PAX8 reporter: 72.5*; LGR2 inh: 13.1

Results for COC1(OC)C(/C=C/c2ccc(C)cc2)C(C#N)(C#N)C1(OC)OC (configuration not stated) ?
PAX8 reporter: 85.0*
